Records with an inconclusive call do not appear. The source made the active and inactive calls. Unless noted, the call rests on the fitted dose curve; in most records, active means well fitted curve in the direction sought with a large enough effect in the repeat runs; inconclusive means weak or mixed curves; inactive means no such curve, though single readings can be large; an effect the other way counts as inactive or inconclusive.
Tests used:
[1] = qHTS assay to identify small molecule agonists of the constitutive androstane receptor (CAR) signaling pathway - cell viability counter screen (AID 1224836); further: nearly all actives have a fitted effect of over 45% in size; further: potency means the concentration at half of the fitted maximal effect; on viability change, negative = cytotoxic: series mostly up to about 92 µM
Procedure, shortened: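 Using CellTiter-Fluor, viability of HepG2 cells harbouring hCAR and CYP2B6-2.2kb was measured following 23 h incubation with a 15-concentration compound series plus PK11195 (0.75 uM final).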

[2] = qHTS assay to identify small molecule antagonists of the constitutive androstane receptor (CAR) signaling pathway - cell viability counter screen (AID 1224837); further: nearly all actives have a fitted effect of over 45% in size; further: potency means the concentration at half of the fitted maximal effect; on activity change, negative = cytotoxicity: series mostly up to about 92 µM
Procedure, shortened: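 Counter screen run in HepG2-CYP2B6-hCAR cells: 4 hr settle, compound titration (15 concentrations) with 50 nM CITCO, 23 hr at 37 C/5% CO2, CellTiter-Fluor fluorescence.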

[3] = molecular target: Nuclear receptor subfamily 1 group I member 3 (Homo sapiens) (UniProt Q14994); experiment: qHTS assay to identify small molecule antagonists of the constitutive androstane receptor (CAR) signaling pathway (AID 1224838);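 further: HepG2 cells stably expressing hCAR with CYP2B6 luciferase reporter stimulated by CITCO; nearly all actives have a fitted effect of over 40% in size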; further: potency means the concentration at half of the fitted maximal effect
Procedure, shortened: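 Cell line: HepG2 double-stable for hCAR and CYP2B6-2.2kb reporter. Agonist: CITCO, 50 nM final. Compounds: 15 concentrations, 24 h, 37 C. Detection: ONE-Glo luminescence.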

[4] = molecular target: Nuclear receptor subfamily 1 group I member 3 (Homo sapiens) (UniProt Q14994); experiment: qHTS assay to identify small molecule agonists of the constitutive androstane receptor (CAR) signaling pathway (AID 1224839); further: nearly all actives have a fitted effect of over 15% in size; further: potency means the concentration at half of the fitted maximal effect;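 on activation: HepG2 cells stably carrying human CAR and a CYP2B6 luciferase reporter; series mostly up to about 92 µM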
Procedure, shortened: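 Double-stable HepG2 cells (hCAR, CYP2B6-2.2kb) seeded 4 h before compound addition. Exposure 24 h with 0.75 uM PK11195 final. Luciferase detected by ONE-Glo.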

[5] = qHTS assay to identify small molecule antagonists of the estrogen related receptor signaling pathway with the pleiotropic PPARgamma coactivator (PGC) from Tox21 10K library - cell viability counter screen (AID 1224840; active means well fitted cell-killing curve with a large enough effect in the repeat runs, not every such curve was filed as active; further: nearly all actives have a fitted effect of over 40% in size; further: potency means the concentration at half of the fitted maximal effect)
Procedure, shortened: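 Following seeding of 2,000 PGC/ERR cells/well and 6 hours' incubation, test compounds were delivered in DMSO. The plates then sat 17.5 hours at 37 C before a fluorogenic live-cell protease reagent (CellTiter-Fluor) was read after 30 min.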

[6] = qHTS assay to identify small molecule agonists of the hypoxia (HIF-1) signaling pathway - cell viability counter screen (AID 1224844; calls by dose curve; further: nearly all actives have a fitted effect of over 50% in size; further: potency means the concentration at half of the fitted maximal effect)
Procedure, shortened: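 Cells (HRE-bla ME-180, 2,000 per well) sat 5 hrs at 37C, got compound for 17 hrs, were read for CCF4-AM FRET, and were finally lysed with CellTiter-Glo for a 30 min room-temperature luminescence read.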

[7] = qHTS assay to identify small molecule agonists of H2AX (AID 1224845; active means well fitted activation curve with a large enough effect in the signal ratio in the repeat runs, not every such curve was filed as active; the % refers to the signal ratio)
Procedure, shortened: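 Wild-type CHO-K1 cells, plated overnight, exposed 3hr at 37C to 15 concentrations (0.76% DMSO final). Lysed, then HTRF anti-pH2AX (S139) cryptate and anti-H2AX-d2 antibodies, 24 hr room temperature; 665/620 nm emission read.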

[8] = molecular target: Thyrotropin receptor (Homo sapiens) (UniProt P16473); experiment: qHTS assay to identify small molecule agonists of the thyroid stimulating hormone receptor (TSHR) signaling pathway (AID 1224843; calls by dose curve; further: nearly all actives have a fitted effect of over 45% in size; further: potency means the concentration at half of the fitted maximal effect)
Procedure, shortened: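 Steps: seed 800 TSHR-HEK293 cells per well; add test compound and hold 30 min at ambient temperature; dispense cAMP-d2 then anti-cAMP cryptate; incubate 1 h at ambient; measure fluorescence intensity.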

[9] = qHTS assay to identify small molecule antagonists of the estrogen related receptor signaling pathway with the pleiotropic PPARgamma coactivator (PGC) from Tox21 10K library (AID 1224841; call rule not given here; further: actives are mostly falling curves and most rising ones were filed inactive; nearly all actives have a fitted effect of over 50% in size; further: potency means the concentration at half of the fitted maximal effect)
Procedure, shortened: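 qHTS antagonist format: PGC/ERR cells, 2k/well, compound in DMSO by pin transfer after 6 h attachment, 18 h treatment at 37 C, One-Glo luminescence read at 30 min.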

[10] = qHTS assay to identify small molecule agonists of the estrogen related receptor signaling pathway with the pleiotropic PPARgamma coactivator (PGC) from Tox21 10K library (AID 1224842); further: nearly all actives have a fitted effect of over 15% in size
Procedure, shortened: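 PGC/ERR reporter cell line, 2,000 cells per well, incubated 6 h at 37 C before 23 nL compound in DMSO was added. After 18 h at 37 C, One-Glo luminescence read following 30 min at room temperature.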
On the % scale 0 is the no-effect control and ±100 the full control effect.

Chain of Thyrotropin receptor (Homo sapiens) (P16473 whole entry, looked up): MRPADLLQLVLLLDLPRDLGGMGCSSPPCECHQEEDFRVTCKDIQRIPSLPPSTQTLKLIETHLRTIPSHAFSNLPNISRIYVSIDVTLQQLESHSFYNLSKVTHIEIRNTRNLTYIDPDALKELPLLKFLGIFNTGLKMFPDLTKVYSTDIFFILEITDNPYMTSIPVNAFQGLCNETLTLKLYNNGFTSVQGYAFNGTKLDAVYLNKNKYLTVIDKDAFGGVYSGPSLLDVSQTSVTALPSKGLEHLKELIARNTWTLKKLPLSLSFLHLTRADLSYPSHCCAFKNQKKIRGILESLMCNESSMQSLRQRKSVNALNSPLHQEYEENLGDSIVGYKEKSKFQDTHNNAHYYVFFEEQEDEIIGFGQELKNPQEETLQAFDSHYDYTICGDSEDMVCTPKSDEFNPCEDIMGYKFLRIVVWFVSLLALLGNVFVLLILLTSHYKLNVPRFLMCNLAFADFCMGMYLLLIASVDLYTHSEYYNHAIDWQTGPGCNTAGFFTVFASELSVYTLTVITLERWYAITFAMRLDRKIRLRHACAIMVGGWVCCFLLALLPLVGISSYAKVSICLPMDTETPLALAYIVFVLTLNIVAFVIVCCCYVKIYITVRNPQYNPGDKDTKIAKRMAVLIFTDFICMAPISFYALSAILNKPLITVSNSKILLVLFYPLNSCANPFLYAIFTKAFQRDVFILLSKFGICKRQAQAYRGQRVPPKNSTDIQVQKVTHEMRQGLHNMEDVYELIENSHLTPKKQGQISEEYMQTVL
Chain of Nuclear receptor subfamily 1 group I member 3 (Homo sapiens) (Q14994 whole entry, looked up): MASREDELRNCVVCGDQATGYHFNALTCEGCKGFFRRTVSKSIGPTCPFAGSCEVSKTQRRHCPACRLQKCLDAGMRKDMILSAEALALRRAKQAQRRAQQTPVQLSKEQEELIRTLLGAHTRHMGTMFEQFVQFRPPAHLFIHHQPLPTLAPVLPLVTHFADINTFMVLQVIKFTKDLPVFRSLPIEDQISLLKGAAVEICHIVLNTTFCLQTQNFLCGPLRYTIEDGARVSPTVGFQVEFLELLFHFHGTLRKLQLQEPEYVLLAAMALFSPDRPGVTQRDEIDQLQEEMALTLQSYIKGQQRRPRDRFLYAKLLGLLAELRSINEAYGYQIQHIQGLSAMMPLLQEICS

COc1cccc(O)c1
inactive: Potency [1] | Potency [2] | Potency [3] | Potency [4] | Potency [5] | Potency [6] | Potency [7]

CC(C)(C)c1cc(CCC(=O)NCCCCCCNC(=O)CCc2cc(C(C)(C)C)c(O)c(C(C)(C)C)c2)cc(C(C)(C)C)c1O
inactive: Potency [1] | Potency [2] | Potency [4] | Potency [5] | Potency [8] | Potency [7]
active: Potency [3] 1.93 µM

CN1[C@@H]2CC[C@@H]1CC(OC(=O)C(CO)c1ccccc1)C2 (stereo partly specified)
inactive: Potency [1] | Potency [2] | Potency [3] | Potency [5] | Potency [6]

c1cc2c3c(c1)ccc1cccc(c13)C2
inactive: Potency [1] | Potency [2] | Potency [3] | Potency [5] | Potency [9] | Potency [10] | Potency [8]

CCC(=O)OCCc1ccccc1
inactive: Potency [1] | Potency [2] | Potency [3] | Potency [4] | Potency [5] | Potency [7]

CCCC(=O)OCC(COC(=O)CCC)OC(=O)CCC
inactive: Potency [1] | Potency [2] | Potency [4] | Potency [5] | Potency [9] | Potency [10] | Potency [6]

CN1CN(C)CN(C)C1
inactive: Potency [1] | Potency [2] | Potency [4] | Potency [5] | Potency [9] | Potency [10] | Potency [8] | Potency [6]

CCCCCCCOC(=O)c1ccccc1C(=O)OCCCCCCC
inactive: Potency [1] | Potency [2] | Potency [3] | Potency [5] | Potency [9] | Potency [8] | Potency [6] | Potency [7]

Cc1cccc(Br)c1
inactive: Potency [1] | Potency [2] | Potency [3] | Potency [5] | Potency [8]

C=CC(C)C#N (stereo unspecified)
inactive: Potency [1] | Potency [2] | Potency [3] | Potency [4] | Potency [5] | Potency [6]

CC1=C(/C=C/C(C)=C/C=C/C(C)=C\C=O)C(C)(C)CCC1
inactive: Potency [1] | Potency [2] | Potency [3] | Potency [6]
active: Potency [4] 23 µM | Potency [8] 10.3 µM

CCCCCCCCCCCC(=O)N(CC)CC
active: Potency [4] 54.5 µM
inactive: Potency [1] | Potency [2] | Potency [3] | Potency [5] | Potency [8] | Potency [7]

CCCCN(CCCC)CCC(O)c1cc2c(Cl)cc(Cl)cc2c2cc(C(F)(F)F)ccc12 (stereo unspecified)
active: Potency [6] 21.3 µM
inactive: Potency [1] | Potency [2] | Potency [3] | Potency [4] | Potency [8] | Potency [7]

CCO[Si](CCCSSSSCCC[Si](OCC)(OCC)OCC)(OCC)OCC
active: Potency [6] 19.5 µM
inactive: Potency [1] | Potency [2] | Potency [3] | Potency [4] | Potency [5] | Potency [7]

CCN(CC)CCNc1ccc(CO)c2sc3ccccc3c(=O)c12
active: Potency [1] 7.5 µM | Potency [2] 7.5 µM | Potency [3] 2.66 µM | Potency [9] 8.41 µM | Potency [6] 26.8 µM
inactive: Potency [4] | Potency [10] | Potency [7]

CCN(CC)CCOC(=O)C1(C2CCCCC2)CCCCC1
inactive: Potency [1] | Potency [2] | Potency [3] | Potency [5] | Potency [6]

O=C1OC(OC(=O)c2cccnc2Nc2cccc(C(F)(F)F)c2)c2ccccc21 (stereo unspecified)
inactive: Potency [1] | Potency [2] | Potency [4] | Potency [5] | Potency [9] | Potency [10] | Potency [8] | Potency [6]

COc1ccc(C#N)cc1
inactive: Potency [1] | Potency [2] | Potency [3] | Potency [4] | Potency [5] | Potency [6] | Potency [7]

CCc1c(Br)c(Br)c(Br)c(Br)c1Br
inactive: Potency [1] | Potency [2] | Potency [3] | Potency [5] | Potency [10] | Potency [6]

CCCCCCCOC(=O)c1ccc(O)cc1
active: Potency [6] 55 µM
inactive: Potency [1] | Potency [2] | Potency [3] | Potency [4] | Potency [5] | Potency [7]

O=C1Nc2ccc(Cl)cc2[C@@](C#CC2CC2)(C(F)(F)F)O1
inactive: Potency [1] | Potency [2] | Potency [3] | Potency [4] | Potency [5] | Potency [7]

CSc1c(Cl)c(Cl)c(Cl)c(Cl)c1Cl
inactive: Potency [1] | Potency [2] | Potency [3] | Potency [5]

C[C@]12CC[C@H]3C(=CCc4cc(O)ccc43)[C@@H]1CCC2=O
inactive: Potency [1] | Potency [2] | Potency [3] | Potency [9] | Potency [7]
active: Potency [4] 27.3 µM | Potency [6] 38.9 µM

CC(C)CCOCCC(C)C
inactive: Potency [1] | Potency [2] | Potency [4] | Potency [5] | Potency [9] | Potency [10] | Potency [8] | Potency [7]

C=C1C(C)(C)[C@@]2(Cl)C(Cl)[C@]1(Cl)C(Cl)(Cl)C2(Cl)Cl (stereo partly specified)
active: Potency [4] 21.3 µM | Potency [9] 53.5 µM | Potency [8] 13.4 µM | Potency [6] 48.1 µM
inactive: Potency [1] | Potency [2] | Potency [3] | Potency [10]

C=CC(=O)OCCOCC(CC)(COCCOC(=O)C=C)COCCOC(=O)C=C
active: Potency [1] 71.4 µM | Potency [2] 31.9 µM | Potency [5] 16 µM | Potency [9] 40.2 µM
inactive: Potency [4] | Potency [10] | Potency [8]

CC(=O)C=O
inactive: Potency [1] | Potency [2] | Potency [3] | Potency [4] | Potency [5] | Potency [6]

C=C/C=C/C=C/CCCCC
inactive: viability change, negative = cytotoxic [1] -0.14% [at 19 µM] | activity change, negative = cytotoxicity [2] -1.33% [at 19 µM] | viability change, negative = cytotoxic [5] -9.87% [at 19 µM] | activation [10] 0.0738% [at 19 µM] | activation [8] -9.38% [at 19 µM] | activity change, negative = cytotoxicity [6] -12% [at 15.8 µM] | activation (H2AX phosphorylation) [7] 0.418% [at 31.6 µM]

CCCCCCCCC(C)=O
inactive: Potency [1] | Potency [2] | Potency [4] | Potency [5] | Potency [8] | Potency [6] | Potency [7]

O=C(NO)c1ccccc1
active: Potency [9] 18.4 µM
inactive: Potency [1] | Potency [2] | Potency [5] | Potency [10]

CCCC(CC)CCCCCCCN (stereo unspecified)
active: Potency [6] 50.2 µM
inactive: Potency [1] | Potency [2] | Potency [4] | Potency [5] | Potency [9] | Potency [10] | Potency [7]

CCCCCCC(C)Nc1ccc(Nc2ccccc2)cc1 (stereo unspecified)
inactive: Potency [1] | Potency [2] | Potency [5] | Potency [8]

— PubChem BioAssay (Tox21)
